Results published in PubChem BioAssay AID1159580 (chemical genetic matrix, 2015).
The campaign covered roughly 5,500 compounds. About 2,000 (36%) were called active. Roughly 18% stayed inconclusive and do not appear here. Cut-off read from the data, not from the text of the source: active = normalized growth mostly below about 0.91 (no sharp cut-off); inconclusive = no clear call, values can overlap the other calls; inactive = mostly above about 0.92. The list shows a part of the results.

Assay: chemical genetic growth profiling, strain panel (AID 1159580);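 note: tested at 20 µM; growth read once vehicle control cultures reached saturation at 30 °C; 1 = growth at the plate median or of vehicle wells; lower values mean less growth of the strain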
Conditions: growth OD

Measured: normalized growth

C[C@]12CCC3C(CC[C@]4(O)C[C@@H](O)CC[C@]34C=O)[C@@]1(O)CCC2C1=CC(=O)OC1 (stereo partly specified)
inactive: S. cerevisiae deletion strains, locus YJR066W, strain TOR1, active compounds read low 0.934 | S. cerevisiae deletion strains, locus YKL009W, strain mrt4, active compounds read low 0.978 | S. cerevisiae deletion strains, locus YKL068W, active compounds read low 0.966 | S. cerevisiae deletion strains, locus YKL085W, strain MDH1 (second series), active compounds read low 0.978 | S. cerevisiae deletion strains, locus YKL085W, strain MDH1, active compounds read low 0.978 | S. cerevisiae deletion strains, locus YKL160W, strain elf1, active compounds read low 0.972 | S. cerevisiae deletion strains, locus YKL190W, strain CNB1, active compounds read low 0.997 | S. cerevisiae deletion strains, locus YKR001C, strain vps1, active compounds read low 0.986 | S. cerevisiae deletion strains, locus YKR026C, strain gcn3, active compounds read low 0.988 | S. cerevisiae deletion strains, locus YKR091W, strain srl3, active compounds read low 0.981 | S. cerevisiae deletion strains, locus YLL001W, strain dnm1, active compounds read low 0.975 | S. cerevisiae deletion strains, locus YLL026W, active compounds read low 0.986 | S. cerevisiae deletion strains, locus YLL041C, strain sdh2, active compounds read low 0.967 | S. cerevisiae deletion strains, locus YLR027C, strain aat2, active compounds read low 0.958 | S. cerevisiae deletion strains, locus YLR039C, strain RIC1, active compounds read low 0.975 | S. cerevisiae deletion strains, locus YLR058C, strain SHM2, active compounds read low 0.989 | S. cerevisiae deletion strains, locus YLR102C, strain apc9, active compounds read low 0.978 | S. cerevisiae deletion strains, locus YLR113W, strain HOG1, active compounds read low 0.983 | S. cerevisiae deletion strains, locus YLR221C, strain rsa3, active compounds read low 1 | S. cerevisiae deletion strains, locus YLR258W, strain gsy2, active compounds read low 0.965 | S. cerevisiae deletion strains, locus YLR262C, strain YPT6 (second series), active compounds read low 0.957 | S. cerevisiae deletion strains, locus YLR262C, strain YPT6, active compounds read low 0.918 | S. cerevisiae deletion strains, locus YLR268W, strain sec22, active compounds read low 0.979 | S. cerevisiae deletion strains, locus YLR320W, strain mms22, active compounds read low 1.05 | S. cerevisiae deletion strains, locus YLR330W, strain CHS5, active compounds read low 0.983 | S. cerevisiae deletion strains, locus YLR342W, strain FKS1 (second series), active compounds read low 1.01 | S. cerevisiae deletion strains, locus YLR342W, strain FKS1, active compounds read low 0.976 | S. cerevisiae deletion strains, locus YLR357W, strain rsc2, active compounds read low 0.998 | S. cerevisiae deletion strains, locus YLR370C, strain arc18, active compounds read low 0.999 | S. cerevisiae deletion strains, locus YLR371W, strain rom2, active compounds read low 0.963 | S. cerevisiae deletion strains, locus YLR384C, strain iki3, active compounds read low 1 | S. cerevisiae deletion strains, locus YLR418C, strain cdc73, active compounds read low 0.95 | S. cerevisiae deletion strains, locus YML016C, strain PPZ1, active compounds read low 0.99 | S. cerevisiae deletion strains, locus YML032C, strain rad52, active compounds read low 0.976 | S. cerevisiae deletion strains, locus YML120C, strain ndi1, active compounds read low 0.954 | S. cerevisiae deletion strains, locus YML124C, strain tub3, active compounds read low 0.987 | S. cerevisiae deletion strains, locus YMR058W, strain fet3, active compounds read low 0.969 | S. cerevisiae deletion strains, locus YMR078C, strain ctf18, active compounds read low 0.965 | S. cerevisiae deletion strains, locus YMR125W, strain sto1, active compounds read low 0.96 | S. cerevisiae deletion strains, locus YMR129W, active compounds read low 0.982 | S. cerevisiae deletion strains, locus YMR205C, strain PFK2, active compounds read low 0.881 | S. cerevisiae deletion strains, locus YMR231W, strain pep5, active compounds read low 0.999 | S. cerevisiae deletion strains, locus YMR307W, strain GAS1, active compounds read low 0.919 | S. cerevisiae deletion strains, locus YNL067W, strain RPL9B, active compounds read low 1.01 | S. cerevisiae deletion strains, locus YNL071W, strain lat1, active compounds read low 0.958 | S. cerevisiae deletion strains, locus YNL183C, strain NPR1, active compounds read low 0.952 | S. cerevisiae deletion strains, locus YNL209W, strain ssb2, active compounds read low 0.974 | S. cerevisiae deletion strains, locus YNL233W, strain BNI4, active compounds read low 1.03 | S. cerevisiae deletion strains, locus YNL248C, strain rpa49, active compounds read low 0.943 | S. cerevisiae deletion strains, locus YNL250W, strain rad50, active compounds read low 0.968 | S. cerevisiae deletion strains, locus YNL271C, strain bni1, active compounds read low 0.981 | S. cerevisiae deletion strains, locus YNL298W, strain CLA4, active compounds read low 0.964 | S. cerevisiae deletion strains, locus YNL307C, strain MCK1, active compounds read low 0.983 | S. cerevisiae deletion strains, locus YNL322C, strain KRE1 (second series), active compounds read low 0.975 | S. cerevisiae deletion strains, locus YNL322C, strain KRE1, active compounds read low 0.99 | S. cerevisiae deletion strains, locus YNR049C, strain mso1, active compounds read low 0.971 | S. cerevisiae deletion strains, locus YNR052C, strain pop2, active compounds read low 0.977 | S. cerevisiae deletion strains, locus YOL012C, strain htz1 1.05 | S. cerevisiae deletion strains, locus YOL147C, strain pex11, active compounds read low 0.981 | S. cerevisiae deletion strains, locus YOR001W, strain rrp6, active compounds read low 1.01 | S. cerevisiae deletion strains, locus YOR061W, strain CKA2, active compounds read low 0.963 | S. cerevisiae deletion strains, locus YOR069W, strain VPS5, active compounds read low 0.984 | S. cerevisiae deletion strains, locus YOR070C, strain gyp1, active compounds read low 0.998 | S. cerevisiae deletion strains, locus YOR080W, strain dia2, active compounds read low 0.988 | S. cerevisiae deletion strains, locus YOR083W, strain WHI5, active compounds read low 0.939 | S. cerevisiae deletion strains, locus YOR106W, strain vam3, active compounds read low 0.9 | S. cerevisiae deletion strains, locus YOR136W, strain idh2, active compounds read low 0.981 | S. cerevisiae deletion strains, locus YOR144C, strain elg1, active compounds read low 0.985 | S. cerevisiae deletion strains, locus YOR184W, strain ser1, active compounds read low 0.975 | S. cerevisiae deletion strains, locus YOR231W, strain MKK1, active compounds read low 1 | S. cerevisiae deletion strains, locus YOR265W, strain rbl2, active compounds read low 0.975 | S. cerevisiae deletion strains, locus YOR270C, strain vph1, active compounds read low 0.997 | S. cerevisiae deletion strains, locus YOR290C, strain snf2, active compounds read low 0.894 | S. cerevisiae deletion strains, locus YOR316C, strain cot1, active compounds read low 0.982 | S. cerevisiae deletion strains, locus YPL051W, strain arl3, active compounds read low 0.995 | S. cerevisiae deletion strains, locus YPL055C, strain LGE1, active compounds read low 1 | S. cerevisiae deletion strains, locus YPL078C, strain atp4, active compounds read low 0.942 | S. cerevisiae deletion strains, locus YPL106C, strain sse1, active compounds read low 0.871 | S. cerevisiae deletion strains, locus YPL240C, strain hsp82, active compounds read low 0.988 | S. cerevisiae deletion strains, locus YPL256C, strain CLN2, active compounds read low 0.974 | S. cerevisiae deletion strains, locus YPR119W, strain clb2, active compounds read low 0.983 | S. cerevisiae deletion strains, locus YPR141C, strain kar3, active compounds read low 0.982 | S. cerevisiae deletion strains, locus YPR163C, strain tif3, active compounds read low 0.967 | S. cerevisiae deletion strains, locus YPR167C, strain met16, active compounds read low 0.975 | S. cerevisiae deletion strains, strain wtn01, active compounds read low 1.01 | S. cerevisiae strains, strain wild type, active compounds read low 0.981
